Here are results for 7 compounds from ChEMBL document CHEMBL1961873, “Compounds: GSK PKIS; Assays: Nanosyn kinase panel” (2012).

In assay [1] the target is Death-associated protein kinase 1 (Homo sapiens) (UniProt P53355). The note with it: at 1 µM.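 Note: each value is a mean inhibition figure.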
Assay [2] deals with T1, Serine/threonine-protein kinase DCLK2 (Homo sapiens) (UniProt Q8N568).
T1 sequence (whole entry): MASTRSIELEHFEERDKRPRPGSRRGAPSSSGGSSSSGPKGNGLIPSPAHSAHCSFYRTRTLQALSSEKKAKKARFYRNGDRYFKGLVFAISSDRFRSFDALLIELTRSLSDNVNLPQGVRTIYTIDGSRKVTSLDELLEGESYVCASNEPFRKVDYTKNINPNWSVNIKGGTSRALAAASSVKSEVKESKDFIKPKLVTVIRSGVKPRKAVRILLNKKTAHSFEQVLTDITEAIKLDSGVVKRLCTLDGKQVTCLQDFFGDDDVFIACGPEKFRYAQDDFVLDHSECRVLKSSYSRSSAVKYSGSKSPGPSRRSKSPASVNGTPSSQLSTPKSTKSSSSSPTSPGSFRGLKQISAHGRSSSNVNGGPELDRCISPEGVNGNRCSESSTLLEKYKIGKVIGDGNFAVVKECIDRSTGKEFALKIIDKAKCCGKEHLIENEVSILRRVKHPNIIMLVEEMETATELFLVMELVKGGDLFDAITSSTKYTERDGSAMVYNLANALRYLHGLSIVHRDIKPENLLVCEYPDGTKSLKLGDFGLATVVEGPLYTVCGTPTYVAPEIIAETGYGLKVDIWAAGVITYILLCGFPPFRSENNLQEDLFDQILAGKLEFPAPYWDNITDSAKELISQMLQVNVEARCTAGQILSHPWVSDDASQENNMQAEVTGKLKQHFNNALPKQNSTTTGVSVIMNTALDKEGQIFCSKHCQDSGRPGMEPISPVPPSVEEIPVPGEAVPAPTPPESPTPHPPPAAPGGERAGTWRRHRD
The note with it: at 0.1 µM.

Assay [3] deals with T1, Serine/threonine-protein kinase DCLK2 (Homo sapiens). The note with it: at 1 µM.
For assay [4], the target named is MAP kinase-activated protein kinase 2 (Homo sapiens) (UniProt P49137). The note with it: at 0.1 µM.
Assay [5] shares this target. The note with it: at 1 µM.
Assay [6] addresses MAP kinase-activated protein kinase 3 (Homo sapiens) (UniProt Q16644). The note with it: at 0.1 µM.
Assay [7] has the same target. The note with it: at 1 µM.
In assay [8] the target is Serine/threonine-protein kinase MARK1 (Homo sapiens) (UniProt Q9P0L2). The note with it: at 0.1 µM.
For assay [9] the target is unchanged. The note with it: at 1 µM.
Assay [10] addresses MAP/microtubule affinity-regulating kinase 3 (Homo sapiens) (UniProt P27448). The note with it: at 0.1 µM.
The target is the same in assay [11]. The note with it: at 1 µM.
The target of assay [12] is T2, MAP/microtubule affinity-regulating kinase 4 (Homo sapiens) (UniProt Q96L34).
T2 sequence (whole entry): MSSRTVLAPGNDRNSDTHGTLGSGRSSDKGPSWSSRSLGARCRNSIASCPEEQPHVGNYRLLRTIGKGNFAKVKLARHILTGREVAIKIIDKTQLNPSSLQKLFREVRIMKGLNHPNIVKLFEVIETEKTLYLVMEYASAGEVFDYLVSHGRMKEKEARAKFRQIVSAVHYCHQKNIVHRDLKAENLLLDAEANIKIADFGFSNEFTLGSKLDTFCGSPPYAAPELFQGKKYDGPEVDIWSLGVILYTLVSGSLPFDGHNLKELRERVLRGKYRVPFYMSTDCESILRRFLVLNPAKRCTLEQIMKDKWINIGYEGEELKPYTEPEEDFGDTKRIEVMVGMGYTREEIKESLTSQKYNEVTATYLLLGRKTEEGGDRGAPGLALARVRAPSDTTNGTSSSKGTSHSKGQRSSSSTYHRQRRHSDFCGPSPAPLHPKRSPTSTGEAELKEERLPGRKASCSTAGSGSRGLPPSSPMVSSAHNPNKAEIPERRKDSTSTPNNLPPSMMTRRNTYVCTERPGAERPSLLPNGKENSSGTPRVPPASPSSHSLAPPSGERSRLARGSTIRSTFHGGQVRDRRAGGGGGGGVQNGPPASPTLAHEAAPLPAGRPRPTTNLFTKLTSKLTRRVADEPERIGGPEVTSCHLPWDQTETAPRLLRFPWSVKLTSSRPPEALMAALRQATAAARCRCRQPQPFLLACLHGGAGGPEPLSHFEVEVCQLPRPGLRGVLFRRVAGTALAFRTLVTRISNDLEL
The note with it: at 0.1 µM.

The target in assay [13] is T2, MAP/microtubule affinity-regulating kinase 4 (Homo sapiens). The note with it: at 1 µM.
Assay [14] has as its target Maternal embryonic leucine zipper kinase (Homo sapiens) (UniProt Q14680). The note with it: at 0.1 µM.
For assay [15] the target is unchanged. The note with it: at 1 µM.
The target in assay [16] is MAP kinase-interacting serine/threonine-protein kinase 1 (Homo sapiens) (UniProt Q9BUB5). The note with it: at 0.1 µM.
Assay [17] shares this target. The note with it: at 1 µM.
The target of assay [18] is MAP kinase-interacting serine/threonine-protein kinase 2 (Homo sapiens) (UniProt Q9HBH9). The note with it: at 0.1 µM.
For assay [19] the target is unchanged. The note with it: at 1 µM.
The target of assay [20] is Serine/threonine-protein kinase MARK2 (Homo sapiens) (UniProt Q7KZI7). The note with it: at 0.1 µM.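 Note: mean percent inhibition of PAR-1Balpha kinase activity, reported from the GSK PKIS screen.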

Structures are written as SMILES.

Maternal embryonic leucine zipper kinase (Homo sapiens), sequence (Q14680 whole entry, looked up): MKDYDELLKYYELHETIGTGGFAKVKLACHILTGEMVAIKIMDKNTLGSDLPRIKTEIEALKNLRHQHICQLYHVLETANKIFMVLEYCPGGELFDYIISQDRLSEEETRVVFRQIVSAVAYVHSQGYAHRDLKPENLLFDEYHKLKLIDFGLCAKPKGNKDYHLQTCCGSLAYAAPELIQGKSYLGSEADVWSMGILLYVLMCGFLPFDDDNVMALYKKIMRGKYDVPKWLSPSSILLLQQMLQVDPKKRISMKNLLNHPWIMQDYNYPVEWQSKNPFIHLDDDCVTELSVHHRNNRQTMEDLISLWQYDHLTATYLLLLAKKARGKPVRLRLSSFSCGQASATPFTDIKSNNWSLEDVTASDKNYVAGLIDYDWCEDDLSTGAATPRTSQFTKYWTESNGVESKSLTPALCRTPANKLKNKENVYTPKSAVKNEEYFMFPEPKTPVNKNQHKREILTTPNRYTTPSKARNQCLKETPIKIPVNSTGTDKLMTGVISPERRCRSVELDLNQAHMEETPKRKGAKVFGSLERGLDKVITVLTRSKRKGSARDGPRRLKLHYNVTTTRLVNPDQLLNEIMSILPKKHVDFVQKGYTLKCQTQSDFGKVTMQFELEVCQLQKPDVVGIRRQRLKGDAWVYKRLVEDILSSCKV
MAP kinase-interacting serine/threonine-protein kinase 2 (Homo sapiens), sequence (Q9HBH9 whole entry, looked up): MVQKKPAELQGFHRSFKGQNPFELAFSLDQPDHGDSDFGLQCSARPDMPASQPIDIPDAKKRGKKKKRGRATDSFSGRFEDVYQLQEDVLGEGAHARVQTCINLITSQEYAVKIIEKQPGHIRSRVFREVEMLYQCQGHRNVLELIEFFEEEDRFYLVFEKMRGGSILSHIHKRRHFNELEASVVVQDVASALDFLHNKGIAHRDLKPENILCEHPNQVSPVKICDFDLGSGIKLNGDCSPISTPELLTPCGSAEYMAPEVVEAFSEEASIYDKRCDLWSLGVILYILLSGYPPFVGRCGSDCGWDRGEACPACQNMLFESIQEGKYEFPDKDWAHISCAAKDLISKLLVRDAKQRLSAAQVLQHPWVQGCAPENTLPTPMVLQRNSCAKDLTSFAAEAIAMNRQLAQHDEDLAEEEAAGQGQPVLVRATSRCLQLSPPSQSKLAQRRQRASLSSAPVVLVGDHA
MAP kinase-activated protein kinase 3 (Homo sapiens), sequence (Q16644 whole entry, looked up): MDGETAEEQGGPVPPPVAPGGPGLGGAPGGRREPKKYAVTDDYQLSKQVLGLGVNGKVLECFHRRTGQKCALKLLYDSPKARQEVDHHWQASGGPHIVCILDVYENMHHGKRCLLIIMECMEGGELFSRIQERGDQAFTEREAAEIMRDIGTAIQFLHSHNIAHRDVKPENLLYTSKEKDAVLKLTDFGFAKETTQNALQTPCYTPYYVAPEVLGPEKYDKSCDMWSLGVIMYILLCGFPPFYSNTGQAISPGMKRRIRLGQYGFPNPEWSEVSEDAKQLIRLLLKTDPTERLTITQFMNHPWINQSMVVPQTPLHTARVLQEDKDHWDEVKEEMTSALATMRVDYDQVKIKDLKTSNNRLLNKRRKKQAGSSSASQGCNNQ
Death-associated protein kinase 1 (Homo sapiens), sequence (P53355 whole entry, looked up): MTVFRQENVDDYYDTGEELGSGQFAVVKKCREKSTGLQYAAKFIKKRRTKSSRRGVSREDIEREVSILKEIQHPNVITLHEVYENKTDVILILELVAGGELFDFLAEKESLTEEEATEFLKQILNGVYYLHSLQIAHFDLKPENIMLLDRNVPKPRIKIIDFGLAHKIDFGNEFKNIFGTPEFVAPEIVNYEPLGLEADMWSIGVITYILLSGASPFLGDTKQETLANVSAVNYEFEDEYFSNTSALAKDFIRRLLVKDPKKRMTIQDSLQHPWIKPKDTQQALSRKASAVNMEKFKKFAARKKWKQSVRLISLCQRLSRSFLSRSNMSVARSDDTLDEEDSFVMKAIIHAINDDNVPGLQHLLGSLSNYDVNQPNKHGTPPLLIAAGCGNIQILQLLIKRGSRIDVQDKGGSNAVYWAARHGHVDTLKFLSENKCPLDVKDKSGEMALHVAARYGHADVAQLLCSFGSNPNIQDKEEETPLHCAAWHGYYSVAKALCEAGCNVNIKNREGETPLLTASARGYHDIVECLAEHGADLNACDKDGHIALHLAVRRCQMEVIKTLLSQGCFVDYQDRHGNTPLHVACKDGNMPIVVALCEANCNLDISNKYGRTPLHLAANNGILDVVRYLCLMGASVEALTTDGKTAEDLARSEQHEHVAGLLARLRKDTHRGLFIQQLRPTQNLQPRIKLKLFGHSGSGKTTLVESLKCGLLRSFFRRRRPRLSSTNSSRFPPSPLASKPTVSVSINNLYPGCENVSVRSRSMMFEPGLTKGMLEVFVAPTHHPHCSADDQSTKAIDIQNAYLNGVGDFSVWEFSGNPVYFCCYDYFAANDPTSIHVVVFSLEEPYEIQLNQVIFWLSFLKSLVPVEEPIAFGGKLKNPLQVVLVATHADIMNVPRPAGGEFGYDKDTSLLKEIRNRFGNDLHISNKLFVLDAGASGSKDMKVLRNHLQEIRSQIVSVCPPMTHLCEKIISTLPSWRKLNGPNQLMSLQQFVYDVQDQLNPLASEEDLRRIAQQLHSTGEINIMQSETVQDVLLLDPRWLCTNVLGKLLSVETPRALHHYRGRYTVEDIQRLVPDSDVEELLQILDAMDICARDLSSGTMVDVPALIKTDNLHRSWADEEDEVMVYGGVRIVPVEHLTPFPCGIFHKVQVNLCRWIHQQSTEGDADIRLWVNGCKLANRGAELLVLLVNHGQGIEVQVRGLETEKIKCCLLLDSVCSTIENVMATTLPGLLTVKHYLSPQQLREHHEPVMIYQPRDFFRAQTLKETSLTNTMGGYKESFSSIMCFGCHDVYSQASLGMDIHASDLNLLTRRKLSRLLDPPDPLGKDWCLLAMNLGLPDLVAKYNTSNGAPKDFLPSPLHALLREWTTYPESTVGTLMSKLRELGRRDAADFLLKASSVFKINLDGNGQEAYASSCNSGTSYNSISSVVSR
Serine/threonine-protein kinase MARK2 (Homo sapiens), sequence (Q7KZI7 whole entry): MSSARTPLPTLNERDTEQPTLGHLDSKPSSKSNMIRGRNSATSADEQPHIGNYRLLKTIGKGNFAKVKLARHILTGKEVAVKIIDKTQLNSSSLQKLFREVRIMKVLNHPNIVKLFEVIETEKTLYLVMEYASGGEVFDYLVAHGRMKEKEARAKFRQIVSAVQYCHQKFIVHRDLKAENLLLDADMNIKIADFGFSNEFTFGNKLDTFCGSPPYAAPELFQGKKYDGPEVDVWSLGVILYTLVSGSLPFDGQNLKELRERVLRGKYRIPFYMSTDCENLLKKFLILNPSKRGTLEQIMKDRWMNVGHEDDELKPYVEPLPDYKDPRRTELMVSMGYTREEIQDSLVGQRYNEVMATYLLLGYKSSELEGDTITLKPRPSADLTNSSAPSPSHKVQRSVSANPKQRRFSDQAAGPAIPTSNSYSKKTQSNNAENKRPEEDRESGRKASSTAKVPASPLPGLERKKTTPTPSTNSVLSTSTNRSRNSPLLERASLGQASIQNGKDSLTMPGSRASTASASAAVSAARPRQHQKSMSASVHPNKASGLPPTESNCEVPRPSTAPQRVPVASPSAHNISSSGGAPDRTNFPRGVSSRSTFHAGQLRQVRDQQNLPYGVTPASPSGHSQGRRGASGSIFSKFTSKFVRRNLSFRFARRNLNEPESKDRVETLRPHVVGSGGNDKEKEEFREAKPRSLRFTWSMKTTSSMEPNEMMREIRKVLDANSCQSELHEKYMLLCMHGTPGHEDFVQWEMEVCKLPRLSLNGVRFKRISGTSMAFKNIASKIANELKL
MAP/microtubule affinity-regulating kinase 3 (Homo sapiens), sequence (P27448 whole entry, looked up): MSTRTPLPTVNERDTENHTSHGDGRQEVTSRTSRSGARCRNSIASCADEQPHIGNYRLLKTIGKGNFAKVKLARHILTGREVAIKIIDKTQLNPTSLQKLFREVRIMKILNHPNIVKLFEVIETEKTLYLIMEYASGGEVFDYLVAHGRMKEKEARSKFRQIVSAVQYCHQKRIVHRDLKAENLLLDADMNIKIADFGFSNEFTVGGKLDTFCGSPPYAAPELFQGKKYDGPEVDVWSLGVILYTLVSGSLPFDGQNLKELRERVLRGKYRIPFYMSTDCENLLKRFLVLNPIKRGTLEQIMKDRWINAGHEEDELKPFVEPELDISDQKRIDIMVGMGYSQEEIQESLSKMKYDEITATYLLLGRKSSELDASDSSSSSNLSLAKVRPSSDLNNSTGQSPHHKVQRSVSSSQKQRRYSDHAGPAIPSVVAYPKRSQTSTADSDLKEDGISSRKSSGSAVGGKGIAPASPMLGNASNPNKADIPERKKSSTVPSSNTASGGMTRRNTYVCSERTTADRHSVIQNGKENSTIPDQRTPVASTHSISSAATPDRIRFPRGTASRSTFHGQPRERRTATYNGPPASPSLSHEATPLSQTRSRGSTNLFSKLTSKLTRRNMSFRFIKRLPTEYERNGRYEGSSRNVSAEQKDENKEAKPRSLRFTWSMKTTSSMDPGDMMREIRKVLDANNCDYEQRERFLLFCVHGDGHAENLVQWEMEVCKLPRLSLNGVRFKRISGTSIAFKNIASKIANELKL
MAP kinase-interacting serine/threonine-protein kinase 1 (Homo sapiens), sequence (Q9BUB5 whole entry, looked up): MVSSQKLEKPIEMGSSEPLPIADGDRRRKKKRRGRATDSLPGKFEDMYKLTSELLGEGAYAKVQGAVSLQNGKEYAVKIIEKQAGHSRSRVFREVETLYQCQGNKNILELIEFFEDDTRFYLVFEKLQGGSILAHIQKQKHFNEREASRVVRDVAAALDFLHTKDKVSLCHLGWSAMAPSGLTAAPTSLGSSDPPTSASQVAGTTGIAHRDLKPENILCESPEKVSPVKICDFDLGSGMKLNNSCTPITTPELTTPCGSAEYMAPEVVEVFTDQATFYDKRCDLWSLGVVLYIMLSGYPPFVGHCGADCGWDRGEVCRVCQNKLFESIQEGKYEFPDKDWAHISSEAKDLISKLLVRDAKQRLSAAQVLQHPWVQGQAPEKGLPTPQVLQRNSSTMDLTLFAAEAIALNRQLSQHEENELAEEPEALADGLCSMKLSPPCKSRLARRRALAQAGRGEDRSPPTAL

A word on the inhibition: it is the drop in the measured response relative to a control, in per cent. Take `CS(=O)(=O)CCNCc1coc(-c2ccc3ncnc(Nc4ccc(OCc5ccccc5)cc4)c3c2)c1`: the inhibition was 1.73% in [1]; -0.36% in assay [2]; 0.64% in assay [3]; 1.33% in assay [4]; 1.98% in assay [5]; 2.6% in assay [6]. Moreover, the inhibition in assay [7] is 1.32%; in assay [8] it was 2.05%; in [9], 1.62%; in assay [10], 1.54%; in [11], 3.7%; in assay [12], 1.75%. Also, the inhibition in assay [13] was 1.07%; in assay [14], 3.52%; in assay [15], 6.96%; in assay [16] it was 3.46%; in assay [17] it was 9.67%; in [18], 3.42%. Moreover, the inhibition is 14.1% in assay [19] and -0.55% in assay [20].
With `COc1cc2ncn(-c3cc(OCc4ccccc4C(F)(F)F)c(C(=O)N(C)C)s3)c2cc1OC`, the inhibition was -1.63% in assay [1]; -2.64% in assay [2]; 3.14% in [3]; -0.07% in assay [4]; -0.4% in [5]; -1.65% in assay [6]. For the same compound, the inhibition was 0.87% in [7]; 0.44% in [8]; 1.45% in [9]; 0.15% in assay [10]; 3.36% in assay [11]; -0.78% in assay [12]. For the same compound, the inhibition in [13] is 0.92%; in assay [14], 2.15%; in [15], 1.97%; in [16] it was 0.52%; in assay [17] it was 3.31%; in assay [18], -0.13%. For the same compound, the results for the inhibition in [19] and in assay [20] were 2.71% and -2.4%, respectively.
On to `CCn1c(-c2nonc2N)nc2ccccc21`, for which the inhibition in [1] is 7.32%; in assay [2] it was -0.38%; in [3], -3.76%; in assay [4], 0.79%; in [5] it was 1.12%; in assay [6] it was 3.15%. In addition, the inhibition is 1.52% in assay [7]; 2.03% in [8]; 3.52% in assay [9]; 3.42% in assay [10]; 22.2% in assay [11]; 1.04% in [12]. Moreover, the inhibition worked out at 2.84% in assay [13]; 1.29% in [14]; 7.45% in assay [15]; 1.93% in assay [16]; 8.64% in [17]; 0.78% in [18]. Moreover, the inhibition is 14.7% in assay [19] and -0.05% in [20].
With `COc1ccc(-c2cc(-c3c[nH]nc3-c3ccccn3)ccn2)cc1`, the inhibition in assay [1] was found to be 6.22%; in assay [2], 2.08%; in assay [3] it was 0.82%; in assay [4], 2.82%; in assay [5], 2.73%; in [6], 6.42%. Further, the inhibition in [7] worked out at 14%; in assay [8], 5.2%; in assay [9] it was 7.25%; in assay [10] it was 5.15%; in assay [11], 5.51%; in [12], 2.2%. The inhibition came out at 2.28% in [13]; 3.77% in [14]; 8.05% in assay [15]; 3.19% in assay [16]; 7.19% in [17]; 2% in [18]. Besides, the inhibition in assay [19] stood at 6.65%; in assay [20], 2.97%.
Turning to `COc1ccc(CNC(=O)c2ccc(-c3cc(-c4nnc(C)o4)ccc3C)cc2)cc1`, the inhibition in [1] was 10.2%; in [2], 1.92%; in assay [3] it was 2.89%; in [4], 4.31%; in assay [5] it was 5.53%; in assay [6], 14.5%. The inhibition in assay [7] is 29.3%; in [8], 1.53%; in assay [9] it was 2.91%; in assay [10] it was 1.55%; in assay [11] it was 0.99%; in [12], 2.25%. Moreover, the inhibition was 1.91% in assay [13]; 0.76% in assay [14]; 1.99% in [15]; 4.23% in assay [16]; 9.25% in assay [17]; 4.37% in [18]. In addition, the inhibition in [19] came out at 8.59%; in [20], 1.99%.
Regarding `Cc1ccc(O)cc1Nc1ccnc2cc(-c3ccccn3)ccc12`, the inhibition in [1] stood at 5.29%; in assay [2], 1.56%; in [3] it was 2.1%; in [4], 1.91%; in assay [5] it was 1.68%; in assay [6], 7.63%. The inhibition in [7] stood at 19.4%; in [8], 4.13%; in assay [9], 6.28%; in assay [10] it was 4.39%; in assay [11], 10.8%; in [12], 2.1%. The inhibition in assay [13] amounted to 3.98%; in assay [14], 1.72%; in [15], 3.79%; in assay [16], 3.8%; in [17], 6.21%; in [18], 1.72%. For the same compound, the inhibition is 4.94% in assay [19] and 0.54% in assay [20].
With `CCn1cc(-c2ccnc3[nH]ccc23)c(-c2cccc(NC(=O)Nc3ccc(OCc4ccccc4)cc3)c2)n1`, the inhibition in assay [1] was 1.12%; in [2] it was -1.87%; in assay [3] it was -0.63%; in [4], -0.39%; in assay [5], -0.71%; in [6], 0.57%. Also, the inhibition in assay [7] amounted to 1.13%; in assay [8], 0.74%; in [9], 3.68%; in assay [10], 1.29%; in [11], 2.97%; in [12], 1.33%. The inhibition was 2.66% in assay [13]; -3.14% in assay [14]; -3.15% in assay [15]; 0.36% in assay [16]; 1.39% in assay [17]; -1.1% in assay [18]. The figures for the inhibition in assay [19] and in [20] were -0.1% and -0.11%, respectively.
